From PubChem BioAssay come the findings set out here.

Each structure is given as a SMILES string. Active and inactive are the calls of the source.

The target of one experiment is Albumin (Bos taurus) (UniProt P02769). The experiment is described as follows: bovine serum albumin binders on microarray, profiling panel, artefact control for SMM control protein annotation, biochemical, small-molecule microarray, Alexa647 label, 635/667 nm fluorescence (AID 1118).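 Note: score merges 667 nm emission intensity and signal-to-noise per printed compound spot.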 Conditions: BSA-A647 binding, fluorescence 635 nm, higher = more signal.
Chain of Albumin (Bos taurus) (P02769 whole entry, looked up): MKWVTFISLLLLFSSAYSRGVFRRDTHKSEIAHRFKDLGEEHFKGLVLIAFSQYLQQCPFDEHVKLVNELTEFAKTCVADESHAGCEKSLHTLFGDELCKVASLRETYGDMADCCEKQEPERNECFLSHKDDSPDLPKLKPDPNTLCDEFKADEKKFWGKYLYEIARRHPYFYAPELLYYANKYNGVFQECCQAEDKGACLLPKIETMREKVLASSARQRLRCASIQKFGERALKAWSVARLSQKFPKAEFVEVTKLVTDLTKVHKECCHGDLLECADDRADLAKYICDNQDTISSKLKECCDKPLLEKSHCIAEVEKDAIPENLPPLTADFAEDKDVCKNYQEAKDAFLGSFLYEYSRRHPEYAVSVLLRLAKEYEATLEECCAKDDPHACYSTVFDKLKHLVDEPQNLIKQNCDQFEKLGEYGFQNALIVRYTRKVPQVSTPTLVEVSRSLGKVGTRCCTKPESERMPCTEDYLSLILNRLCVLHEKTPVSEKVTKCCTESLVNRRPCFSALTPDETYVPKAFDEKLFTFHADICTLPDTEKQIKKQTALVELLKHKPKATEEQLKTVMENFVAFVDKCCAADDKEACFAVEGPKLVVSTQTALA
The nature of experiment [1]: small-molecule microarray binders of probe aXIP, primary screen, biochemical, NeuroSMM set, 635/667 nm fluorescence (AID 1119).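 Note: probe is the protein aXip251-270 applied at 1 µg/mL to compound-printed slides; binding of probe to printed compounds measured as 667 nm fluorescence plus signal to noise.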 Conditions: higher = more signal, called active from +8 up or from −8 down.
Experiment [2] is described as follows: small-molecule binders of probe aNOTCH3, primary screen, biochemical, small-molecule microarray, 635/667 nm fluorescence (AID 1120).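 Note: probe is a biotin-tagged antibody raised against NOTCH3 rather than NOTCH3 protein; score merges spot fluorescence near 667 nm with spot signal to noise.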 Conditions: higher = more signal.
Experiment [3] is described as follows: small-molecule binders of probe aNOTCH2, primary screen, biochemical, small-molecule microarray, 635/667 nm fluorescence (AID 1121).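 Note: score merges feature fluorescence read at 667 nm with its signal to noise.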 Conditions: higher = more signal.
Experiment [4] concerns the target Carbonic anhydrase 2 (Homo sapiens) (UniProt P00918). Briefly: CAII small-molecule binders, profiling panel, biochemical, small-molecule microarray, Alexa647-labelled CAII (AID 1122). Conditions: CAII-A647 binding fluorescence, higher = more signal.
Experiment [5] is described as follows: COS7 lysate on small-molecule microarray, probe aHis, 635 nm (AID 1123).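 Note: z-score combines 667nm fluorescence intensity with signal-to-noise per printed compound spot.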 Conditions: COS7 cell lysate, fluorescence, higher = more signal.
Experiment [6] in a line: compound binding in COS7 lysate, probe aLAP1, primary screen, cell lysate, small-molecule microarray (AID 1124).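 Note: lysate comes from COS7 cells expressing LAP1 and is applied at 0.3 µg/mL; score merges spot fluorescence near 667 nm with signal-to-noise over triplicate slides.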 Conditions: probe aLAP1, fluorescence, higher = more signal.
Another experiment has as its system Sam68 (KHDRBS1). The experiment is described as follows: Sam68 small-molecule binders, primary screen, biochemical, small-molecule microarray, 635 nm fluorescence (AID 1125).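 Note: score merges 667 nm channel intensity with signal to noise over triplicate slides.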 Conditions: small-molecule microarray binding, higher = more signal.
The subject of experiment [7] is Chordin-like protein 2 (CHRDL2). The experiment is described as follows: CHRDL2 small-molecule binders, primary screen, biochemical, small-molecule microarray, 635 nm fluorescence (AID 1126).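 Note: printed compound slides probed with Chrdl2 protein at 4 µg/mL for 1 h at 4 C; score merges 667 nm emission intensity with signal to noise over three replicate slides.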 Conditions: small-molecule microarray binding, fluorescence 635 nm; higher = more signal.
Experiment [8] addresses Concanavalin-A (Canavalia ensiformis) (UniProt P02866). The experiment is described as follows: ConA small-molecule binders, primary screen, artefact control for SMM control protein annotation, biochemical, small-molecule microarray, Alexa647 label, 635 nm (AID 1127).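 Note: z combines 667 nm emission intensity with signal-to-noise across three replicate slides.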 Conditions: ConA-A647 binding fluorescence, higher = more signal.
Experiment [9] can be described thus: anti-His antibody binders, primary screen, artefact control for SMM control protein annotation, biochemical, small-molecule microarray, 635 nm fluorescence (AID 1128).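 Note: score merges feature fluorescence with signal-to-noise for each printed compound spot.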 Conditions: anti-His Alexa647 antibody binding, higher = more signal.
The subject of experiment [10] is Human papillomavirus type 1a E7 protein (residues 1-88). The experiment is described as follows: HPV1a E7 small-molecule binders, primary screen, biochemical, small-molecule microarray, residues 1-88, 635 nm (AID 1129). Conditions: small-molecule microarray binding, fluorescence 635 nm; higher = more signal.
The target in experiment [11] is Focal adhesion kinase 1 (Homo sapiens) (UniProt Q05397). Briefly: small-molecule microarray binders of FAK, primary screen, biochemical, 635/667 nm fluorescence, BSA, DTT (AID 1130).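 Note: composite of spot emission at 667 nm and signal to noise over triplicate slides.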 Conditions: PTK2 binding, 635 nm fluorescence, higher = more signal.
Chain of Focal adhesion kinase 1 (Homo sapiens) (Q05397 whole entry, looked up): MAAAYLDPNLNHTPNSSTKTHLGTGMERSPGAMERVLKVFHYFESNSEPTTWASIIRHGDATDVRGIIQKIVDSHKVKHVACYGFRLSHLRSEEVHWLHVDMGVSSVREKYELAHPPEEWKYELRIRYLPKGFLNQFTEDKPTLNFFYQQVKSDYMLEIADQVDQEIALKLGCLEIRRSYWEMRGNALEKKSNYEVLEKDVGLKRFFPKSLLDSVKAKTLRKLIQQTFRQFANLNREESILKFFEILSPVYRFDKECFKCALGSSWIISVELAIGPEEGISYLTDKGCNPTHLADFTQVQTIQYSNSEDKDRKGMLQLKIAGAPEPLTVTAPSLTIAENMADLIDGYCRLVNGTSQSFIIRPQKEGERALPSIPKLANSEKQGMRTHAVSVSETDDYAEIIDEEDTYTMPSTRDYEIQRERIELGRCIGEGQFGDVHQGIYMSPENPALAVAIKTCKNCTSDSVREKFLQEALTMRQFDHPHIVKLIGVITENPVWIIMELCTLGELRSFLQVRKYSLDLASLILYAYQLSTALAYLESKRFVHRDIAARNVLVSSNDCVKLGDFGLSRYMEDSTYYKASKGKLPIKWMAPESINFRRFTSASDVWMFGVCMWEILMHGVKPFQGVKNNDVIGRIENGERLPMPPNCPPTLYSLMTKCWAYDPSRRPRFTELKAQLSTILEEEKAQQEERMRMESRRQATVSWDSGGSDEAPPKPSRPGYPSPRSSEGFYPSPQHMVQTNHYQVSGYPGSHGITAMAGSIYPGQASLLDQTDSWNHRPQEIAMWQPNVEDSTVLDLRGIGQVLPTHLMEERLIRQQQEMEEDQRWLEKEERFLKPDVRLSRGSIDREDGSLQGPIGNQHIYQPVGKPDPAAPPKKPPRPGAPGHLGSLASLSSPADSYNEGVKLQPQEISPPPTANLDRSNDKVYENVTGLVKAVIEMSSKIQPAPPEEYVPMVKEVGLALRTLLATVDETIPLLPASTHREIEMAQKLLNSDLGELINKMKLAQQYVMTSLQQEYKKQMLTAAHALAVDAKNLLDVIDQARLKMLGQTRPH
Experiment [12] relates to Fibrinogen (Alexa647-labelled). Briefly: fibrinogen binders on compound microarrays, profiling panel, artefact control for SMM control-protein annotation, biochemical, small-molecule microarray, 635/667 nm fluorescence (AID 1131).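 Note: z-score merges 667 nm fluorescence with per-spot signal-to-noise over triplicate slides.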 Conditions: fibrinogen-A647 binding fluorescence, higher = more signal.
For experiment [13], the target named is Follistatin (Homo sapiens) (UniProt P19883). Briefly: follistatin binders on small-molecule microarrays, primary screen, biochemical, small-molecule microarray, 635/667 nm fluorescence (AID 1132). Conditions: FST binding, 635 nm fluorescence, higher = more signal.
Chain of Follistatin (Homo sapiens) (P19883 whole entry, looked up): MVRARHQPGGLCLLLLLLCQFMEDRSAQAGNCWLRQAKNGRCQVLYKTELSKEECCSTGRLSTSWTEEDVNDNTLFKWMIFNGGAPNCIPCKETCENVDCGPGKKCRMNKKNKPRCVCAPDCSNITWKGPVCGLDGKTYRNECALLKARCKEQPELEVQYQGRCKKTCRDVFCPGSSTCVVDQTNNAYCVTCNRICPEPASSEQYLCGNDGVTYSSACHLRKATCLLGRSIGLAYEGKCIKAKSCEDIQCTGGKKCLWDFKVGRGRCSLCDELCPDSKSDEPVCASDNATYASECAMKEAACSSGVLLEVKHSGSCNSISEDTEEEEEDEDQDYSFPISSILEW
Experiment [14] concerns the target Fibroblast growth factor 2 (Homo sapiens) (UniProt P09038). Briefly: FGF2 binders on small-molecule microarrays, primary screen, biochemical, small-molecule microarray, 635/667 nm fluorescence (AID 1133). Conditions: small-molecule microarray binding, FGF2, fluorescence 635/667; higher = more signal.
Experiment [15] is described as follows: mitochondrial membrane potential change in A549 cells, profiling panel, cell-based, JC-1 fluorescence, basal, 24 h, 100 nL (AID 1138).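 Note: A549 lung adenocarcinoma cells under basal conditions with no added stimulus; test concentration not given here.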 Conditions: higher = more signal.
The test system of another experiment is Lefty1. The experiment is described as follows: Lefty1 binders on small-molecule microarrays, primary screen, biochemical, small-molecule microarray, 635/667 nm fluorescence (AID 1139). Conditions: small-molecule microarray binding, fluorescence 635/667; higher = more signal.
The subject of experiment [16] is wheat germ agglutinin (Triticum aestivum), Alexa647-labelled. Briefly: wheat germ agglutinin binders on compound microarrays, profiling panel, artefact control for SMM control-protein annotation, biochemical, small-molecule microarray, 635/667 nm fluorescence (AID 1140).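 Note: score merges 667 nm feature emission with signal to noise over triplicate slides.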 Conditions: WGA-A647 binding, 635 nm fluorescence, higher = more signal.
Experiment [17] deals with Luciferin 4-monooxygenase (Photinus pyralis) (UniProt P08659). The experiment is described as follows: firefly luciferase enzyme inhibitors, primary screen, biochemical, luminescence, purified enzyme, 2006 set (AID 1141).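 Note: cell-free assay with purified firefly luciferase at 100 ng per well in PBS; test concentration not given here.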 Conditions: SteadyGlo luminescence, 30 min, higher = more signal, called active from +8 up or from −8 down.
Chain of Luciferin 4-monooxygenase (Photinus pyralis) (P08659 whole entry, looked up): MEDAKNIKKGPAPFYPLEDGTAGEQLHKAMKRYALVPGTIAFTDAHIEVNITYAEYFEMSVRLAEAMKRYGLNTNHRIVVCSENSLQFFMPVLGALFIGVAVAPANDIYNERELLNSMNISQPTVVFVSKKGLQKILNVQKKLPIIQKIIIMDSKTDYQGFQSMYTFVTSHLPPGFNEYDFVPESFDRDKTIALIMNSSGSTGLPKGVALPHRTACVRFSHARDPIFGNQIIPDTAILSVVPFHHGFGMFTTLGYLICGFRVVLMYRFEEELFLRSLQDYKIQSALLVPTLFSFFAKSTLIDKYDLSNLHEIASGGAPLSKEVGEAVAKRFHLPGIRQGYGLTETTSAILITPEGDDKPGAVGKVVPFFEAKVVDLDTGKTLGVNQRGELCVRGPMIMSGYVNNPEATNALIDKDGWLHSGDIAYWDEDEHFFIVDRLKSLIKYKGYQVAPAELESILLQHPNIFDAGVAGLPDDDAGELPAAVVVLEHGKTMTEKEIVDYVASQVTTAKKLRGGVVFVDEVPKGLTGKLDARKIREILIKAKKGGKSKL

Chain of Fibroblast growth factor 2 (Homo sapiens) (P09038 whole entry, looked up): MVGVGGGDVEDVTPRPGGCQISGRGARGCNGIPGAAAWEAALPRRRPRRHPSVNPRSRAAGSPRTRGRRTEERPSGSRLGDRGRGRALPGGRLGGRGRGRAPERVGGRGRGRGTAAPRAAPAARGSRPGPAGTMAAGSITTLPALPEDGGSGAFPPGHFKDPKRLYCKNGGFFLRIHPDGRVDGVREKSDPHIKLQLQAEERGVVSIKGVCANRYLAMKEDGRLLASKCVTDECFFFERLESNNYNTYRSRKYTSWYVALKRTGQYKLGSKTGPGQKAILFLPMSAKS
Chain of Concanavalin-A (Canavalia ensiformis) (P02866 whole entry, looked up): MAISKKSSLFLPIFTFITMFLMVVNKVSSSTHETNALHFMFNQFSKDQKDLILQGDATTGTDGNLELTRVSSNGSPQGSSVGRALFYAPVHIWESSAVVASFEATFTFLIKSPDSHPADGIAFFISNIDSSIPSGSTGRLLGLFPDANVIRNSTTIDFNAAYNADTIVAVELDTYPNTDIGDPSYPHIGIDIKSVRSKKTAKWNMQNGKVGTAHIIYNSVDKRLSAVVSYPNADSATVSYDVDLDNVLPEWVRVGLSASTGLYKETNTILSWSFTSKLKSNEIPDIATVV

On to `COCCOC(=O)N1C(=O)[C@@]2(c3cc(C#CCCO)ccc31)[C@H](C(=O)N1CCCCCCC1)[C@H]1C(=O)O[C@H](c3ccccc3)[C@H](c3ccccc3)N1[C@@H]2c1ccc(O)cc1`, for which the composite z-score is 0.792 with Albumin (Bos taurus); 0.715 in experiment [2]; 0.102 in [3]; 0.731 in experiment [4]; 2.81 in experiment [5]; 0.837 in experiment [6]. The composite z-score in the experiment on Sam68 (KHDRBS1) turned out to be 1.29; in experiment [7], 0.279; in [8], 1.11; in experiment [9] it was 1.12; in experiment [10] it was 1.18; in experiment [11], 1.49. The composite z-score in [12] amounted to 0.555; in [13], 1.34; in experiment [14], 0.661; in the experiment on Lefty1 it was 0.957; in experiment [16] it was 1.1. Further, the composite Z-score in [1] is 0.516 (inactive). For the same molecule, the results for the z-score in experiment [15] and in experiment [17] were 1.65 and -0.888 (inactive), respectively.

Regarding `C=CC[C@@]1(C(=O)NCC(O)CO)N=C(c2ccc(OCCCO)cc2)O[C@@H]1c1ccccc1CN=[N+]=[N-]` (stereo not given in full), the composite z-score with Albumin (Bos taurus) was 0.988; in experiment [2] it was -0.105; in experiment [3], -0.0759; in [4], 0.809; in experiment [5], 2.98; in experiment [6], 0.411. Further, the composite z-score in the experiment with Sam68 (KHDRBS1) is 1.04; in [7] it was -0.834; in experiment [8], -0.304; in experiment [9], 1.55; in [10], 0.756; in [11], 0.77. In addition, the composite z-score in [12] was 0.198; in experiment [13] it was 0.415; in experiment [14], -0.492; with Lefty1 it was -0.548; in [16] it was 0.569. Moreover, in experiment [1], the composite Z-score is 0.536 (inactive). Besides, the values for the z-score in [15] and in experiment [17] were 1.37 and -0.117 (inactive), respectively.

Regarding `COc1ccc([Si](C)(C)[C@H]2[C@H](CC(=O)N3Cc4ccccc4C[C@H]3CO)O[C@@]3(C(=O)N(Cc4cccc(N5CCOC5=O)c4)c4ccccc43)[C@@H]2C)cc1`, the composite z-score with Albumin (Bos taurus) is -0.89; in experiment [2], -0.0077; in experiment [3], -0.104; in experiment [4], 0.574; in experiment [5], 0.784; in experiment [6] it was 0.0161. Further, the composite z-score with Sam68 (KHDRBS1) is 0.847; in experiment [7], 1.45; in experiment [8], 0.791; in experiment [9], 1.42; in experiment [10] it was 0.533; in [11], 0.432. The composite z-score in experiment [12] is -0.235; in [13] it was 1.31; in experiment [14], 1.32; in the experiment on Lefty1, 1.24; in experiment [16] it was 0.188. For the same molecule, the composite Z-score in experiment [1] is 0.55 (inactive). Moreover, the z-score in [15] is 2; in [17], -0.86 (inactive).

As for `C#CCCCON=C1C[C@@H](O)[C@@H](O)[C@@H]2[C@@H]3C(=O)N(Cc4ccc5c(c4)OCO5)C(=O)[C@@H]3CC[C@@H]12`, the composite z-score was 0.352 with Albumin (Bos taurus); 0.0225 in [2]; -0.148 in experiment [3]; 0.227 in experiment [4]; 0.537 in experiment [5]; -0.0088 in [6]. The composite z-score was 0.005 in the experiment with Sam68 (KHDRBS1); 0.187 in [7]; 0.858 in experiment [8]; 2.73 in [9]; 0.226 in experiment [10]; -0.0967 in experiment [11]. The composite z-score is 0.903 in [12]; 0.669 in [13]; 0.0999 in [14]; 0.847 in the experiment with Lefty1; 1.14 in experiment [16]. Moreover, in [1], the composite Z-score is -0.0164 (inactive). The values for the z-score in [15] and in [17] were 0.505 and 0.76 (inactive), respectively.

Regarding `N#Cc1ccc(NN2C(C(O)c3ccc(I)cc3)C=CC3C(=O)N(c4ccccc4)C(=O)C32)cc1` (stereo not given), the composite z-score with Albumin (Bos taurus) was 0.946; in experiment [2] it was 0.212; in [3] it was 0.139; in [4], 0.74; in [5] it was 2.21; in experiment [6], -0.809. In addition, the composite z-score was 1.29 in the experiment on Sam68 (KHDRBS1); -0.389 in experiment [7]; 1.12 in experiment [8]; 1.33 in experiment [9]; 1.25 in experiment [10]; 0.945 in experiment [11]. Also, the composite z-score in experiment [12] is 0.945; in [13] it was 0.402; in experiment [14], -0.194; with Lefty1, -0.491; in [16], 1.3. In addition, the composite Z-score in [1] was 0.128 (inactive). Also, the z-score in experiment [15] was 1.96; in experiment [17], 0.628 (inactive).

Turning to `CCCNC(=O)[C@@]1(Sc2ccc(C)cc2)CC(=O)N(Cc2ccccc2Cl)[C@@H]1c1ccc(CO)cc1`, the composite z-score with Albumin (Bos taurus) is 0.694; in experiment [2], 0.308; in experiment [3], -0.0906; in [4], 0.572; in experiment [5] it was 1.67; in [6], 1.2. Besides, the composite z-score in the experiment on Sam68 (KHDRBS1) turned out to be 1.31; in experiment [7] it was 0.725; in [8], 1.12; in experiment [9] it was 1.12; in [10], 1.15; in experiment [11] it was 0.29. Further, the composite z-score came to 0.789 in experiment [12]; 1.42 in experiment [13]; 1.6 in experiment [14]; 1.19 in the experiment with Lefty1; 1.18 in [16]. For the same molecule, in [1], the composite Z-score is 0.165 (inactive). The z-score is 1.02 in experiment [15] and -0.0629 (inactive) in [17].
